# Assay results as given in PubChem BioAssay AID485270 (The Scripps Research Institute Molecular Screening Center, 2010).
# Among all 330,000 compounds or so, about 5,800 (1.8%) were called active. Only a selection was taken, and actives are over-represented in it overall. Values without a mark were called inactive. Rule as the data show it: active = inhibition mostly above about 38% (no sharp cut-off); inactive = mostly below about 40%.
# Molecular target: Orexin/Hypocretin receptor type 1 (Homo sapiens) (UniProt O43613)
# Sequence (O43613 whole entry, looked up): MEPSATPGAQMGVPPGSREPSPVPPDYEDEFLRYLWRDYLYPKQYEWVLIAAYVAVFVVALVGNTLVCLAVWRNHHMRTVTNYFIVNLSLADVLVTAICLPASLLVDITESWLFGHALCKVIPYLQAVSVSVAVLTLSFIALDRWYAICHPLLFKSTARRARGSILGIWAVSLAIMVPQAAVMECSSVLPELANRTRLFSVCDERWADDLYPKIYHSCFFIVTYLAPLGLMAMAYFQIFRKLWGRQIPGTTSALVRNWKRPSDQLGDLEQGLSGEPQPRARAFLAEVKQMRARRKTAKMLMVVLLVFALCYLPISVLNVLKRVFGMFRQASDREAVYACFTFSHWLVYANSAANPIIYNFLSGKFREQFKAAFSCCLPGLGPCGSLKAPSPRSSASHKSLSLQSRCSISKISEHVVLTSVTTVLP
# Assay: antagonists of human orexin 1 receptor (OX1R) (AID 485270);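 also: 0% = agonist challenge alone and 100% = reference antagonist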
# Details: OX1R-expressing cells, FRET antagonist read-out; at 6.6 µM; hits give high values
row,SMILES,inhibition
1,Fc1ccc2cnc(-c3ccccc3)cc2c1,1.78%
2,O=C1c2cccc3cccc(c23)C(=O)N1CCCCCc1n[nH]c(=S)o1,47.3%
3,O=C1N[C@@H](c2ccccc2)COC(=O)[C@H](Cc2ccc(F)cc2)C/C=C\C[C@@H]1CC(=O)N(CCO)Cc1ccccc1,13.5%
4,CC(=O)Oc1ccc(C(C)=O)c2c1OCCO2,88.7% (active)
5,COc1ccc(S(=O)(=O)N(C)C[C@@H]2Oc3ccc(NC(=O)Nc4c(C)noc4C)cc3C(=O)N([C@H](C)CO)C[C@@H]2C)cc1,5.98%
6,CCCOc1ccc(Cc2c(O)nc(SC)[nH]c2=O)cc1C,11.5%
7,O=C(OCC(=O)N1CCCCCC1)c1ccc(Cl)nc1,9.15%
8,O=C(NNC(=O)c1ccc(Cl)nc1)c1ccc(Br)cc1,8.95%
9,Cc1ccnc(Nc2nc3ccccc3s2)n1,55.2% (active)
10,COc1cccc(NC(=O)COc2cccnc2[N+](=O)[O-])c1,17.9%
11,O=C(N/N=C/c1ccc(Cl)c(Cl)c1)c1ccc2nc[nH]c2c1,31.8%
12,COc1ccc(NS(=O)(=O)c2cc(NC(=O)c3ccc(S(=O)(=O)N(C)C)cc3)ccc2N2CCOCC2)cc1,6.2%
13,COc1ccc(C)cc1-n1nnnc1SCc1nc2ccccc2c(=O)[nH]1,35.5%
14,O=C(Nc1ccc(Cl)c(Cl)c1)N1CC=C(c2ccccc2)CC1,56.1% (active)
15,CCOCCCNc1nc(-c2ccccc2)nc2ccccc12,13.2%
16,O=C(Cn1cnc2cc([N+](=O)[O-])ccc2c1=O)NC(=O)NCc1ccccc1,23.1%
17,Cc1ccc(NC(=O)CN(C)C(=O)c2ccc(Cl)c(S(=O)(=O)NCc3ccco3)c2)cc1,4.72%
18,CCCCNC(=O)CN1C(=O)NC(Cc2ccccc2)(Cc2ccccc2)C1=O,28.3%
19,C[C@]12c3[nH]c4ccc(Cl)cc4c3CCN1C(=O)[C@@H](CC(=O)NCCCn1ccnc1)C[C@@H]2C(=O)N1CCOCC1,14.5%
20,COc1cc(OC)c(C(=O)NNC(=O)c2ccccc2-n2cccc2)cc1OC,10.5%
21,CC(C#N)OC(=O)c1cccnc1SCC(=O)Nc1ccc2c(c1)OCO2 (stereo not given),8.21%
22,O=C(NCc1ccco1)C1CCCN(S(=O)(=O)c2cccc3nonc23)C1 (stereo not given),95.8% (active)
23,COc1ccc2oc(=O)c(C(=O)NCc3ccccn3)cc2c1,95.3% (active)
24,O=C(NCCN1C(=O)S/C(=C\c2cccnc2)C1=O)c1cccc(OC(F)F)c1,33.8%
25,COc1cc(C(=S)N2CCOCC2)cc(OC)c1OC(=O)c1cc([N+](=O)[O-])cc([N+](=O)[O-])c1,66.5%
